Assay outcomes deposited in PubChem BioAssay by National Center for Advancing Translational Sciences (NCATS).
Pf growth 48h: inhibits P. falciparum growth in the first generation, 48 h; P. falciparum luciferase growth in erythrocytes, 48 h; Potency, µM (series often up to 28.7 µM), for the others: at the highest dose activity change, negative = inhibition, most hits filed as inhibitors; 310,000 compounds, 5.9% hits
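A one-generation exposure of luciferase-tagged malaria parasites in RPMI 1640/Albumax erythrocyte culture, 37 C and 5% CO2. Inhibition is inferred from decreased luminescence after adding detection reagent.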
AmpC inh no detg: blocks E. coli AmpC beta-lactamase in detergent-free assay; P00811; AmpC nitrocefin hydrolysis, absorbance 480 nm, 0.0001% Triton; Potency, µM (titrated, usually from 57.1 µM), for the others: at the top dose activity change, negative = inhibition, usual class: inhibitors; 330,000 compounds, 0.52% hits; AID 485341;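 also: plate controls were no compound for no effect and no enzyme for full effect; nearly all actives have a fitted effect of over 20% in size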
Target sequence (P00811 whole entry, looked up): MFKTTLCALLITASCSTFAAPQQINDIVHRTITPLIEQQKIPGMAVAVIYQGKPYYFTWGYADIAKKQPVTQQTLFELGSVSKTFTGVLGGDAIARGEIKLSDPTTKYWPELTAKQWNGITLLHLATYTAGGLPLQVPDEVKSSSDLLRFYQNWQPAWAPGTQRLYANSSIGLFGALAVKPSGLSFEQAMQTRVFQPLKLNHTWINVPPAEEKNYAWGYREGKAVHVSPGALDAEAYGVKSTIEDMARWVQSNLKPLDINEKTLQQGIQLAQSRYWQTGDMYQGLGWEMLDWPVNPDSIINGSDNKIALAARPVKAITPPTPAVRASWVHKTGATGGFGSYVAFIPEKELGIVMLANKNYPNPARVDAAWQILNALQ
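AmpC (5.3 nM in the dispensed reagent) in 20 mM phosphate pH 7.0 with 0.01% (detergent screen) or 0.0001% Triton X-100 was preincubated with compounds for 15 min at room temperature. Nitrocefin was then added from an 800 uM solution, and hydrolysis was followed at 480 nm.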
HCV inh: inhibitors of hepatitis C virus infection; Huh7.5.1 HCVcc-Cre infection, luciferase reporter, 44 h; 340,000 compounds, 3.4% hits; Potency, µM (series often up to 41.8 µM), for inactives: top-dose activity change, negative = inhibition, usual class: inhibitors
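Infectious HCVcc-Cre (~0.5 moi) was added to cells just after compound, with cells seeded 4 h earlier at 1,000 per well. Luciferase activity after 44 h culture reported infection; substrate was incubated 15 min at room temperature before reading.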
AMA1-RON2 inh: AMA1-RON2 (P. falciparum) interaction inhibition | AlphaScreen AMA1-biotinylated RON2 peptide binding | Potency, µM (highest dose often 58.2 µM), without a hit: at the highest dose activity change, negative = inhibition, most hits filed as inhibitors | 360,000 compounds, 0.2% hits;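 also: 0% = vehicle wells and -100% = peptide control; nearly all actives have a fitted effect of over 45% in size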
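AMA1 (3D7) with his tag at 25 nM final met compounds first, then biotinylated RON2 peptide at 25 nM; detection used donor plus acceptor beads, 10 µg/mL apiece, read by AlphaScreen after 30 min at room temperature.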
AmpC detergent: AmpC beta-lactamase inhibition with detergent present; P00811; AmpC hydrolysis of nitrocefin, absorbance 480 nm, 0.01% Triton; Potency, µM (top dose mostly 114 µM), for the others: top-dose activity change, negative = inhibition, most hits filed as inhibitors; 370,000 compounds, 0.041% hits; AID 485294;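 also: 0% = no-compound wells and -100% = no-enzyme wells; nearly all actives have a fitted effect of over 25% in size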
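AmpC (5.3 nM in the dispensed reagent) in 20 mM phosphate pH 7.0 with 0.01% (detergent screen) or 0.0001% Triton X-100 was preincubated with compounds for 15 min at room temperature. Nitrocefin was then added from an 800 uM solution, and hydrolysis was followed at 480 nm.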
Pf growth 96h: inhibits malaria parasite growth, 96 h. P. falciparum luciferase reporter growth, 96 h. Potency, µM (highest dose often 28.7 µM), without a hit: at the top dose activity change, negative = inhibition, most hits filed as inhibitors. 320,000 compounds, 6.9% hits
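Parasite growth measured via integrated firefly luciferase reporter in P. falciparum. Infected erythrocytes at 2% hematocrit, 0.05% parasitemia final were treated 96 hours at 37 C under 5% CO2, and luminescence was read.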
* = called active by the depositor. Sampled rows, rich in hits. Any-hit rate of the full collection: about 11%. Calls follow the shape of the dose curve; as a rule, active = well fitted curve in the direction sought with a large enough effect; inconclusive = small, poorly fitted or top-dose-only effect, or another doubt; inactive = no such curve, though single readings can be large; an effect the other way counts as inactive or inconclusive. Unless noted, % is scaled to controls: 0 for no effect and ±100 for the full control effect; potency is read from the fitted curve at half-maximal effect.

CCOC(=O)C1=C(C)NC(C)=C(C(=O)OCC)C1C(=O)OCC(=O)NCc1ccc(F)cc1 was read as AmpC inh no detg 94.1%, HCV inh 3.55µM* and AMA1-RON2 inh -5.0%.
Screening CCOC(=O)c1c(C)[nH]c(C)c1S(=O)(=O)N1CCC(C(=O)NCc2ccccc2)CC1 returned AmpC detergent 2.4%.
CC(C)(C)c1ccc(/C=C(\c2nc3ccccc3[nH]2)S(=O)(=O)c2ccccc2)cc1 was read as HCV inh 11.2µM* and AMA1-RON2 inh -6.9%.
For CCn1nc(C)c(CNC(=O)c2cc(COc3ccc(F)cc3Cl)on2)c1C the results were Pf growth 48h -22.1%, AmpC inh no detg 146.6%, HCV inh inconclusive, AMA1-RON2 inh -3.4%, AmpC detergent -0.1% and Pf growth 96h -20.1%.
`Cc1ccccc1CN1C(=O)c2ccccc2Sc2ccc(C(=O)NCc3ccccc3)cc21` gave AmpC detergent -0.5%.
`COc1cccc(-c2cc(C(F)(F)F)nc(-n3nc(C)c(Br)c3C)n2)c1` gave AmpC detergent 16.0%.
Screening CCOP(=O)(OCC)c1nc(/C=C/c2ccccc2)oc1NCc1ccccc1 returned Pf growth 48h 11.7µM*, AmpC inh no detg 192.1%, HCV inh inconclusive, AMA1-RON2 inh 55.5%, AmpC detergent -6.3% and Pf growth 96h 43.9%.
For COc1ccc(F)cc1C(=O)C1CCCN(Cc2cccn2-c2ccccn2)C1 (configuration not stated) the results were Pf growth 48h 10.4µM*, AmpC inh no detg 33.5%, HCV inh inconclusive, AMA1-RON2 inh -6.2%, AmpC detergent -1.9% and Pf growth 96h 3.29µM*.
`CCOc1ccccc1NC(=O)Nc1nnc(N2CCCC(C)C2)s1` (configuration not stated) gave AmpC detergent -0.9%.
Cc1ccc(N=Nc2c(N)[nH]n3c(=O)cc(-c4ccccc4)nc23)cc1 was read as Pf growth 48h inconclusive, AmpC inh no detg -46.6%, HCV inh 12.6µM*, AMA1-RON2 inh 70.9%, AmpC detergent inconclusive and Pf growth 96h inconclusive.
`CCOc1cc(CNCc2ccncc2)cc(Br)c1OCc1ccccc1F` gave Pf growth 48h inconclusive, AmpC inh no detg 116.0%, HCV inh 7.94µM*, AMA1-RON2 inh 13.8%, AmpC detergent -1.7% and Pf growth 96h inconclusive.
CCc1ccc(N2CC(C(=O)Nc3cccnc3)CC2=O)cc1 (configuration not stated) was read as AmpC inh no detg 1.0%, HCV inh -10.4%, AMA1-RON2 inh 16.7%, AmpC detergent -5.1% and Pf growth 96h -17.6%.
For COc1cc(OC)c(Nc2ncnc3onc(-c4cccc(Cl)c4)c23)cc1Cl the results were AmpC detergent -5.5%.
For Cn1c(=O)cc(Nc2ccccc2)c2c(=O)n(-c3ccccc3)c(=O)n(-c3ccccc3)c21 the results were Pf growth 48h 6.57µM*, AmpC inh no detg 86.8%, HCV inh 1.4%, AMA1-RON2 inh -1.5%, AmpC detergent 5.7% and Pf growth 96h 4.65µM*.
For Cc1cc2c(cc1C)C(c1ccccc1Br)CC(=O)N2 (configuration not stated) the results were Pf growth 48h -21.3%, AmpC inh no detg -36.1%, HCV inh 0.1%, AMA1-RON2 inh 21.0%, AmpC detergent -4.5% and Pf growth 96h -27.6%.
